We go through 43 compounds from PubChem BioAssay (EPA / NIEHS).

Inconclusive results are not listed. The source made the active and inactive calls. Rule for the calls: active = hit-call score of the fitted dose curve at least 0.9, where 1 is the maximum; inconclusive = response in the unintended direction; inactive = score below 0.9.

Test [1] can be described thus: ATG_XTT_Cytotoxicity: Cytotoxicity Assessment in the Attagene TRANS-FACTORIAL HepG2 Assay (AID 2283584). The method, boiled down:
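Viability endpoint from XTT after 24 h chemical exposure of reporter-transfected human HepG2 liver cells; signal loss fitted relative to DMSO negative control.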

The nature of test [2]: TOX21_p53_BLA_p2_viability: Viability Assessment in the Tox21 HCT-116 p53 Agonism Beta-lactamase Assay, Phase 2 (AID 2283591).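 Note: compound exposure lasted 16 h at 37 °C; actives lower the ATP signal meaning cytotoxicity.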 The method, boiled down: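 HCT116 p53-bla cells, 4000/well, dosed after 5 h plating (217-fold dilution of DMSO stocks) and incubated 16 h at 37C. Viability taken as cellular ATP by CellTiter-Glo luminescence after 30 min RT; signal loss marks cytotoxicity.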

The target of test [3] is Cellular tumor antigen p53 (Homo sapiens) (UniProt P04637). As to the kind of experiment: TOX21_p53_BLA_p3_ratio: Tox21 HCT-116 p53 Agonism Beta-lactamase Assay, Ratio, Phase 3 (AID 2283596). The method, boiled down: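 HCT116 p53-bla cells (4000/well) given compound in DMSO (217-fold dilution) after 5 h, incubated 16 h at 37C. CCF4-AM substrate 2 h at room temperature; 460/530 nm emission ratio, gain fitted against DMSO.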
Cellular tumor antigen p53 (Homo sapiens), sequence (P04637 whole entry, looked up): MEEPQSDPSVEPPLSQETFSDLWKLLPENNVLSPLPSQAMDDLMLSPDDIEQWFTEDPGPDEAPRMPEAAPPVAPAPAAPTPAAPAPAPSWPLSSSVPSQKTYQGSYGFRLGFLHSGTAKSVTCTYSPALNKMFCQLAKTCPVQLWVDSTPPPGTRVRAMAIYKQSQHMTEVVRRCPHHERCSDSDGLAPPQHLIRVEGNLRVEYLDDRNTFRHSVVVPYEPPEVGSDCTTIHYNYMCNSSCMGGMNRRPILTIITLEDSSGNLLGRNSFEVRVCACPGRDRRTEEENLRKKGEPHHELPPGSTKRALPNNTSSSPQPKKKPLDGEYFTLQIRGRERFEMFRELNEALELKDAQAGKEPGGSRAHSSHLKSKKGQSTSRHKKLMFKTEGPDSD

The nature of test [4]: TOX21_p53_BLA_p4_viability: Viability Assessment in the Tox21 HCT-116 p53 Agonism Beta-lactamase Assay, Phase 4 (AID 2283597).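 Note: hits lower the luminescence signal meaning cytotoxicity.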 Put shortly:
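Following a 16 h exposure at 37C, the treated HCT116 wells were first read for the FRET ratio. They were then lysed with CellTiter-Glo, and ATP luminescence was recorded after 30 min at room temperature.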

Test [5] has as its target Cellular tumor antigen p53 (Homo sapiens) (UniProt P04637). As to the kind of experiment: TOX21_p53_BLA_p5_ratio: Tox21 HCT-116 p53 Agonism Beta-lactamase Assay, Ratio, Phase 5 (AID 2283599). Put shortly:
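HCT-116 p53-bla cells (4000/well) plated 5 h, dosed with compound (217-fold DMSO dilution) for 16 h at 37 C; CCF4-AM substrate 2 h at room temperature. Activity is the 460/530 nm emission ratio (405 nm excitation), fitted in gain-of-signal direction versus DMSO.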

The target is the same in test [6]. The test can be described thus: TOX21_p53_BLA_p4_ratio: Tox21 HCT-116 p53 Agonism Beta-lactamase Assay, Ratio, Phase 4 (AID 2283601). The method, boiled down:
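HCT-116 p53 beta-lactamase reporter cells (4000/well) preincubated 5 h, then compound (217-fold dilution of DMSO stock) for 16 h at 37C. CCF4-AM substrate added 2 h at room temperature; 460/530 nm emission ratio fitted upward versus DMSO.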

A short description of test [7]: TOX21_p53_BLA_p3_viability: Viability Assessment in the Tox21 HCT-116 p53 Agonism Beta-lactamase Assay, Phase 3 (AID 2283593).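 Note: cells exposed to compound for 16 h before reading.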 Put shortly: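 HCT116 cells, 4000/well, dosed 5 h after plating by pin transfer (217-fold dilution from DMSO stock) and incubated 16 h at 37C, 5% CO2. Viability read as ATP luminescence with CellTiter-Glo after 30 min at room temperature.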

The target in test [8] is Cellular tumor antigen p53 (Homo sapiens) (UniProt P04637). As to the kind of experiment: TOX21_p53_BLA_p2_ratio: Tox21 HCT-116 p53 Agonism Beta-lactamase Assay, Ratio, Phase 2 (AID 2283592). Put shortly:
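Gain-of-signal p53 agonism was scored from the beta-lactamase FRET ratio (460/530 nm, 405 nm excitation) in HCT116 cells treated 16 h at 37C, 5% CO2, with DMSO serving as negative control and baseline.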

A short description of test [9]: TOX21_p53_BLA_p5_viability: Viability Assessment in the Tox21 HCT-116 p53 Agonism Beta-lactamase Assay, Phase 5 (AID 2283600). Put shortly: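 After the 460/530 nm beta-lactamase measurement, the wells received an ATP-detection luciferase reagent; signal was read 30 min later at RT. Compound treatment lasted 16 h on cells pre-incubated 5 h post-seeding.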

Turning to `NC(=O)Nc1ccccc1`, the outcome in test [1], in [2], in test [3], in test [4], in [5] and in [6] was inactive.
Turning to `CC1=CCC(C(C)C)C=C1` (stereo unspecified), the compound was called inactive in test [1], in [2] and in test [7].
For `CCCCCCCCCC(C)=O`, the outcome in test [1], in [2], in test [8] and in test [5] was inactive.
Turning to `CC(=O)OCCc1ccccc1`, the result in test [1], in [2], in test [7], in [4], in test [5] and in [9] was inactive. For the same compound, in [6], the result was inactive.
For `CC(C)(O)Cc1ccccc1`, the outcome in test [1], in [8], in test [7], in test [3], in test [4] and in [5] was inactive. Further, the call in test [9] was inactive.
For the compound `CCCCOCCOC(=O)COc1ccc(Cl)cc1Cl`, the result in test [1], in test [2], in test [8], in test [4], in test [5] and in [9] was inactive.
`Cc1ccc(S(=O)(=O)N=C=O)cc1`: the compound was classed as inactive in test [1], in test [2], in test [7], in test [5], in [9] and in test [6].
For `Nc1ccc(C(=O)OCCCOC(=O)c2ccc(N)cc2)cc1`, the outcome in [1], in test [2], in test [7], in [4], in test [5] and in test [9] was inactive.
`CCCCCCCCCCCCC`: the call in test [1], in [2], in test [3], in test [5], in test [9] and in test [6] was inactive.
In the case of `CCc1occc(=O)c1O`, the compound was classed as inactive in test [1], in test [2] and in test [9].
For the compound `CC(CC=O)CC(C)(C)C` (stereo unspecified), the call in [1], in test [2], in test [3], in [4] and in test [6] was inactive.
With `Cc1cc(C)n(CO)n1`, the compound was classed as inactive in test [1], in [2], in test [7], in test [3], in test [5] and in test [9]. In addition, the outcome in [6] was inactive.
As for `N#Cc1ccc(C2CCCc3cncn32)cc1` (stereo unspecified), the outcome in test [1], in test [2], in test [8], in [5], in test [9] and in test [6] was inactive.
Usually AC50 stands for the midpoint of the concentration-response curve, whichever way the signal moves. For the compound `CCCCCCCCCCCCCCCCCCOS(=O)(=O)O`, the call in test [1], in [2], in test [4], in test [5], in test [9] and in test [6] was inactive. Moreover, the AC50 in [7] is 66.9 µM (active); in test [3], 86.5 µM (active).
Take `Nc1ccnc(=O)[nH]1`: the call in [1], in [2], in [8], in test [4], in test [9] and in [6] was inactive.
Regarding `O=C1CCCCCCCCCCC1`, the compound was called inactive in test [1], in test [2], in test [8], in [9] and in [6].
For `C=C(C)[C@@H]1CC=C(C)CC1`, the compound was classed as inactive in test [1], in test [2], in [7], in test [4], in test [5] and in test [6].
In the case of `CC(C)(C)N`, the result in [1] and in test [4] was inactive.
As for `CO[Si](C)(C)OC`, the result in test [1], in test [8], in test [4], in [5], in test [9] and in [6] was inactive.
For the compound `CCC[Si](OC)(OC)OC`, the outcome in test [1], in test [7], in test [4], in test [5] and in [6] was inactive.
For `CCOC(=O)C1=NOC(c2ccccc2)(c2ccccc2)C1`, the compound was classed as inactive in [1], in [8], in test [4], in test [5], in test [9] and in [6].
In the case of `O=C(O)CC(C(=O)O)S(=O)(=O)O` (stereo unspecified), the outcome in test [1], in test [8], in test [7], in test [9] and in [6] was inactive.
Consider `CCCc1ccc(O)c(OC)c1`, for which the outcome in test [1], in [8], in [3], in test [5], in [9] and in [6] was inactive.
Turning to `CC(CCC(=O)O)(c1ccc(O)cc1)c1ccc(O)cc1`, the result in test [1], in [8], in test [7], in test [3], in [4] and in test [5] was inactive. Also, the compound was called inactive in test [9] and in test [6].
On to `CC1CCC(C(C)(C)S)C(=O)C1` (stereo unspecified), for which the outcome in [1], in test [4], in [5] and in [6] was inactive.
Turning to `C=Cc1ccc(OC(C)=O)cc1`, the compound was classed as inactive in [1], in test [8], in [7], in [3], in test [5] and in test [9].
Regarding `Cc1c(C(=O)c2c[nH]n(C)c2=O)ccc(S(C)(=O)=O)c1C1=NOCC1`, the compound was classed as inactive in test [1], in test [8], in [7], in [3], in test [5] and in [9]. Besides, the result in test [6] was inactive.
Turning to `CN(C)Cc1cc(CN(C)C)c(O)c(CN(C)C)c1`, the call in test [1], in test [8], in test [7], in test [3], in [4] and in test [5] was inactive. Also, the compound was called inactive in test [9] and in test [6].
Consider `CCC(C)(O)CCCC(C)C` (stereo unspecified), for which the compound was classed as inactive in test [1], in [8], in [7], in test [3], in test [5] and in test [9]. Besides, in test [6], the result was inactive.
`CC(=O)OCC=C(C)C`: the compound was classed as inactive in [1], in [8], in test [3], in test [4], in test [5] and in [9]. Besides, the outcome in [6] was inactive.
On to `CC=C(C)C=CC=C(C)C`, for which the call in test [1], in test [7], in test [4], in test [5] and in test [6] was inactive.
Turning to `CCCCC1CCC(=O)O1` (stereo unspecified), the result in test [1], in test [8], in test [3], in test [4], in [5] and in [9] was inactive. Further, in test [6], the outcome was inactive.
For the compound `C=CC(=O)OCC(C)OCC(C)OCC(C)OC(=O)C=C` (stereo unspecified), the compound was classed as inactive in [1], in test [8], in test [7], in test [5] and in test [6].
Regarding `CC1CC(=O)CC(C)(C)C1` (stereo unspecified), the compound was called inactive in [1], in test [8], in [3], in test [5], in test [9] and in [6].
In the case of `CC(=O)c1ccccc1O`, the call in test [1], in test [8], in [7] and in test [5] was inactive.
On to `CCCCCCCCCCCC(C)=O`, for which the result in [1], in test [7], in test [9] and in [6] was inactive.
For `CCCC(C)C(=O)OCC` (stereo unspecified), the result in [1], in test [3], in [4] and in test [6] was inactive.
On to `CO[Si](CCCS)(OC)OC`, for which the compound was called inactive in [1], in [8], in test [3], in test [5], in [9] and in test [6].
In the case of `C=C(C)C1CC=C(C)C(OC(C)=O)C1` (stereo unspecified), the outcome in [1], in [8] and in [3] was inactive.
Take `CCC1COC(=O)O1` (stereo unspecified): the result in [1], in test [8], in [7], in [3], in test [5] and in [9] was inactive. Moreover, in test [6], the result was inactive.
Turning to `C=CCCCCCCCCC=O`, the outcome in test [1], in [4], in test [5] and in [9] was inactive.
Turning to `CC(=O)OC/C=C(/C)CCC=C(C)C`, the outcome in test [1], in [8], in test [3], in [4], in test [5] and in test [9] was inactive. The result in [6] was inactive.
For the compound `COc1cc(C)ccc1O`, the result in test [1], in test [4], in [5], in test [9] and in [6] was inactive.
